NR3A LBD binder – modulators (binders) of human NR3A ligand-binding domain; NR3A LBD differential scanning fluorimetry, Tm shift; 0% = protein alone, 100% = glycine-bound protein; Tm shift relative to glycine control, % at 25 µM; hit rate 2.5% among 340,000;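 active means melting temperature shift of at least 10% of the positive control shift, at one fixed dose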
rCAG binder – molecules binding r(CAG) RNA repeats; AID 651821; hit rate 1.3% among 370,000; inhibition, % at 3 µM; r(CAG) RNA repeat, TO-PRO-1 dye displacement fluorescence;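 active means inhibition above the plate cutoff, the mean of all test compounds on that plate plus 3 SD, cut at about 35% in these data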;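 further: 0% = DMSO alone and 100% = 100 µM mitoxantrone as full dye displacement; higher means more dye released from RNA so lower well fluorescence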
AHR activator – human AHR activation; hit rate 2.5% among 320,000; activation, % at 5 µM; AHR-responsive luciferase reporter cells, luminescence; P35869; in the data active means activation above about 47%;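 further: 0% = vehicle wells and 100% = reference agonist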
proKLK7 act – activates the human kallikrein-7 zymogen | P49862 | activation, % at 7 µM | AID 652039 | purified proKLK7, EDANS-DABCYL substrate fluorescence; 100% is mature enzyme control, 0% vehicle | hit rate 0.9% among 370,000;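 active means activation above the mean of all tested compounds plus 3 SD, computed per campaign excluding outliers beyond control limits, cut at about 13% in these data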
ADAM17 inh – ADAM17 inhibition, QFRET primary screen | P78536 | recombinant ADAM17, EDANS/DABCYL FRET peptide cleavage | inhibition, % at 6.95 µM | hit rate 0.83% among 370,000 | AID 720648;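 active means inhibition above the mean of compounds lying between control limits plus 3 SD, set per campaign, cut at about 8.5% in these data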;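 further: 0% = DMSO-only wells as the low control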
Target sequence (P78536 215-824 limits assumed): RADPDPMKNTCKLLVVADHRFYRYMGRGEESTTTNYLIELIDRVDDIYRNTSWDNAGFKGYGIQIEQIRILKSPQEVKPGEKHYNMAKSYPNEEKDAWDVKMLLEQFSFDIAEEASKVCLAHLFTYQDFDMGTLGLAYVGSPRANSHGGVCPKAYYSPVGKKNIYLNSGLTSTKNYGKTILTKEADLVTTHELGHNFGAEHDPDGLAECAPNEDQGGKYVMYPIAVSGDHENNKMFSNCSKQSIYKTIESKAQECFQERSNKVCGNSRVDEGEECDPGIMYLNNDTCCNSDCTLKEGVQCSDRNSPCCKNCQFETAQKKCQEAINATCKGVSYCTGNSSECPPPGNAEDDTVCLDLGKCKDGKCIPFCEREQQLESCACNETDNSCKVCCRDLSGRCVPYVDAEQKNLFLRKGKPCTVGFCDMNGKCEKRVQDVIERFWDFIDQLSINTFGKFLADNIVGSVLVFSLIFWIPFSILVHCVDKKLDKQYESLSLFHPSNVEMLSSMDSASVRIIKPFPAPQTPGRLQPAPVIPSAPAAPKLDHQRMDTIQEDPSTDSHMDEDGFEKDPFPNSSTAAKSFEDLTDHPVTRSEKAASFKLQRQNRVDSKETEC
ADAM10 inh – ADAM10 inhibition, QFRET primary screen | recombinant ADAM10, EDANS/DABCYL FRET peptide cleavage, 3 h | hit rate 0.62% among 370,000 | inhibition, % at 7 µM | AID 720582;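 active means inhibition above a per-campaign cutoff equal to the mean of compounds falling between control-based bounds plus 3 SD, cut at about 20% in these data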;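 further: 0% = DMSO wells while the 100% control is not disclosed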
ADAM10 confirm – confirmation of inhibitors of human ADAM10; shares compounds with ADAM10 inh; ADAM10 QFRET peptide cleavage, EDANS fluorescence; inhibition, % at 6.95 µM; hit rate 1% among 2,100;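 active means inhibition above about 20% chosen separately for each screening run, limit read from the data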;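 further: 0% = DMSO wells and 100% = marimastat wells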
ADAM17 counter – ADAM17 inhibition, counter-screen for ADAM10 exosite hits. hit rate 0.5% among 2,100. inhibition, % at 6.95 µM. ADAM17 QFRET peptide cleavage, EDANS fluorescence. shares compounds with ADAM10 inh;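 active means mean triplicate inhibition above the solvent-only control wells' mean plus 3 SD, cut at about 12% in these data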;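 further: 0% = DMSO wells and 100% = marimastat wells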
* hit, by the source's call. The list is not random: actives were taken first. Their share in the collection is about 7%.

How did NS(=O)(=O)c1cccc(NC(=O)CCSc2ccccc2Cl)c1 do in these assays?
NR3A LBD binder: -20.6; rCAG binder: 2.8; AHR activator: 3.1; proKLK7 act: 0.5; ADAM17 inh: -1.5; ADAM10 inh: -8.5

How did C[C@@H]1CN([C@H](C)CO)C(=O)c2cc(NC(=O)Nc3ccccc3)ccc2O[C@@H](C)CCCCO[C@H]1CN(C)S(=O)(=O)c1ccc(F)cc1 do in these assays?
ADAM17 inh: 7.6; ADAM10 inh: 20.3*; ADAM10 confirm: 6.3; ADAM17 counter: 1.8

Results for CCCc1ccc(Oc2cn[nH]c2-c2ccc(O)cc2O)cc1 ?
NR3A LBD binder: 28.2*; rCAG binder: 13.2; AHR activator: 34.7; proKLK7 act: 0.4; ADAM17 inh: 6.0; ADAM10 inh: 21.9*; ADAM10 confirm: 7.3; ADAM17 counter: 2.0

How did COc1cc(/C=N/NC(=O)CCn2c3ccccc3c3ccccc32)ccc1O do in these assays?
NR3A LBD binder: 4.8; rCAG binder: 15.8; AHR activator: 7.1; proKLK7 act: -1.6; ADAM17 inh: 0.7; ADAM10 inh: 6.1

How did COC(=O)[C@]12C[C@H](CC(=O)NCc3cccc(C(F)(F)F)c3)C(=O)N(CCc3ccc(OC)c(OC)c3)C1=C[C@H](COCc1ccccc1)O[C@@H]2C do in these assays?
rCAG binder: 1.5; proKLK7 act: -0.4; ADAM17 inh: 6.3; ADAM10 inh: 11.2

Results for Cc1ccccc1NC(=O)c1ccc(F)c(S(=O)(=O)NCC2CCCO2)c1 (centres undefined) ?
NR3A LBD binder: 0.8; rCAG binder: 6.8; AHR activator: 3.1; proKLK7 act: 0.0; ADAM17 inh: -0.6; ADAM10 inh: -0.6

Results for CCCCC[C@@H](C)N1C[C@@H](COCc2ccccc2)Oc2cc(N3CC[C@@H](O)C3)ccc2S1(=O)=O ?
rCAG binder: 4.1; proKLK7 act: 0.1; ADAM17 inh: 5.5; ADAM10 inh: 20.5*; ADAM10 confirm: 6.2; ADAM17 counter: 3.0

How did NC(=O)CC(NC(=O)c1ccccc1)c1ccc(N2CCCCCCC2)c([N+](=O)[O-])c1 (centres undefined) do in these assays?
NR3A LBD binder: -3.8; rCAG binder: 2.5; AHR activator: 2.4; proKLK7 act: 0.7; ADAM17 inh: -0.1; ADAM10 inh: 10.5

How did COC(=O)Cc1c(C)c2ccc(OC(C)C)cc2oc1=O do in these assays?
NR3A LBD binder: -0.4; rCAG binder: -2.9; AHR activator: 19.4; proKLK7 act: 7.7; ADAM17 inh: -323.9; ADAM10 inh: inactive

Results for Oc1ccc(C[C@H]2CNC(=S)N2CC2CCCN2C[C@H](Cc2ccc(O)cc2)N2C[C@H](Cc3ccccc3)N(CC3CCCCC3)C2=S)cc1 (some centres undefined) ?
NR3A LBD binder: 32.6*; rCAG binder: 11.6; proKLK7 act: 0.0; ADAM17 inh: 12.9*; ADAM10 inh: 20.2*; ADAM10 confirm: 25.0*; ADAM17 counter: 8.9

How did CC(C)(C)Nc1scc(-c2ccccc2)[n+]1-c1ccccc1 do in these assays?
NR3A LBD binder: -1.1; rCAG binder: -4.5; AHR activator: 1.2; proKLK7 act: -0.3; ADAM17 inh: -18.1; ADAM10 inh: 42.1*; ADAM10 confirm: -0.6; ADAM17 counter: -0.2

What do the screens show for `CCc1ccc2c(CN3CCN(S(=O)(=O)c4cccs4)CC3)cc(=O)oc2c1`?
NR3A LBD binder: -1.2; rCAG binder: 3.0; AHR activator: 0.6; proKLK7 act: -0.6; ADAM17 inh: 5.5; ADAM10 inh: 20.7*; ADAM10 confirm: 2.8; ADAM17 counter: 0.2

What do the screens show for `O=C(COc1ccc(Cl)cc1)NCCNc1ccc([N+](=O)[O-])cc1`?
NR3A LBD binder: 1.6; rCAG binder: 2.7; AHR activator: 4.9; proKLK7 act: -0.3; ADAM17 inh: -0.2; ADAM10 inh: 3.5

Results for Cc1ccc(OCC(=O)NNC(=O)C(=O)NC(C)(C)C)cc1 ?
NR3A LBD binder: -2.9; rCAG binder: 0.4; AHR activator: 1.2; proKLK7 act: -0.3; ADAM17 inh: 5.6; ADAM10 inh: 20.9*; ADAM10 confirm: -0.1; ADAM17 counter: 0.1

Results for CC1(C(=O)NCc2cccc3ccccc23)CCN1Cc1ccccc1OC(F)F (centres undefined) ?
rCAG binder: 2.0; proKLK7 act: 0.4; ADAM17 inh: 5.7; ADAM10 inh: 20.9*; ADAM10 confirm: 3.0; ADAM17 counter: 0.9

Results for Oc1ccc(C[C@H]2CNC(=S)N2CC2CCCN2C[C@H](Cc2ccccc2)N2C[C@H](Cc3ccc(O)cc3)N(CC3CCCCC3)C2=S)cc1 (some centres undefined) ?
rCAG binder: 22.4; proKLK7 act: -0.1; ADAM17 inh: 4.2; ADAM10 inh: 25.4*; ADAM10 confirm: 15.1; ADAM17 counter: 5.9

How did O=[N+]([O-])c1ccc(-c2cnc(SCc3ccccc3Cl)[nH]2)cc1 do in these assays?
NR3A LBD binder: 13.1*; rCAG binder: 7.3; AHR activator: 3.5; proKLK7 act: 0.1; ADAM17 inh: 1.2; ADAM10 inh: 20.1*; ADAM10 confirm: 5.1; ADAM17 counter: 2.2

How did CCC(C)Sc1cc(C)c(C#N)c2nc3ccccc3n12 (centres undefined) do in these assays?
NR3A LBD binder: 8.1; rCAG binder: -0.8; AHR activator: 8.8; proKLK7 act: -1.4; ADAM17 inh: -5.2; ADAM10 inh: -14.2

What do the screens show for `CCOC(=O)C1C(=O)C(=O)N(Cc2ccccc2)C1C(=O)OCC` (centres undefined)?
NR3A LBD binder: 0.2; rCAG binder: 0.4; proKLK7 act: -0.3; ADAM17 inh: -0.3; ADAM10 inh: -1.4

How did C[C@@H]1CN([C@@H](C)CO)S(=O)(=O)c2ccc(Br)cc2O[C@H]1CN(C)C(=O)Nc1ccc(C(F)(F)F)cc1 do in these assays?
rCAG binder: 5.9; proKLK7 act: 0.1; ADAM17 inh: 8.0; ADAM10 inh: 21.5*; ADAM10 confirm: 3.6; ADAM17 counter: 0.7

What do the screens show for `C[C@@H]1CCCCO[C@@H](CN(C)C(=O)Nc2ccc(C(F)(F)F)cc2)[C@@H](C)CN([C@H](C)CO)C(=O)c2cc(NS(=O)(=O)c3ccc(Cl)cc3)ccc2O1`?
rCAG binder: 19.0; proKLK7 act: 0.2; ADAM17 inh: 15.8*; ADAM10 inh: 44.7*; ADAM10 confirm: 9.2; ADAM17 counter: 1.4
